# Records with an inconclusive call do not appear. Active and inactive are the calls of the source. How the source made its calls, unless noted: active means hit-call score of the fitted dose curve at least 0.9, where 1 is the maximum; inactive means score below 0.9.
# How the values were obtained:
# [1] = CCTE_Shafer_MEA_acute_AB: CCTE's Alamar Blue Assay for Cytotoxicity in the Neural Acute Assay, Shafer Lab (AID 2284069; active means hit-call score of the fitted dose curve at least 0.9, where 1 is the maximum;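 further: active compounds lower the viability signal compared with DMSO wells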)
# Summary of the method: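 Primary rat cortical neurons on MEA plates, exposed acutely after baseline recording on day 13 or 15 post-plating. Viability by CellTiter Blue resazurin reduction (1:6 reagent dilution), fluorescence 544/590 nm; loss of signal versus DMSO.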
# [2] = CCTE_Shafer_MEA_acute_LDH: CCTE's Lactate Dehydrogenase Assay for Cytotoxicity in the Neural Acute Assay, Shafer Lab (AID 2284086; active means hit-call score of the fitted dose curve at least 0.9, where 1 is the maximum;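 further: active means LDH release rises above DMSO vehicle level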)
# Summary of the method: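 Cytotoxicity readout: spectrophotometric LDH activity in supernatant of rat primary cortical neurons, post-plating day 13 or 15, sampled after 40 min compound exposure; signal gain relative to DMSO baseline.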
# [3] = tested on: DIO2 (gene 1734); assay: CCTE_GLTED_hDIO2: CCTE's human Deiodinase 2 (DIO2) Inhibition Assay, Great Lakes Toxicology and Ecology Division (GLTED) Lab (AID 2284050; active means hit-call score of the fitted dose curve at least 0.9, where 1 is the maximum)
# Summary of the method: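 Triplicate cell-free incubations (3 h) of human DIO2 with chemical preceded colorimetric Sandell-Kolthoff quantitation of liberated iodide; DMSO served as negative control for curve fitting.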
# [4] = tested on: DIO3 (gene 1735); assay: CCTE_GLTED_hDIO3: CCTE's human Deiodinase 3 (DIO3) Inhibition Assay, Great Lakes Toxicology and Ecology Division (GLTED) Lab (AID 2284055; active means hit-call score of the fitted dose curve at least 0.9, where 1 is the maximum;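 further: potency is for inhibition seen as loss of released iodide signal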)
# Summary of the method: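 Steps: incubate adenovirus-produced hDIO3 with chemical for 3 hours; detect freed iodide via cerium-arsenic Sandell-Kolthoff colorimetry; compare with DMSO baseline.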
# [5] = CCTE_Shafer_MEA_dev_bursting_electrodes_number: CCTE's Neural Network Formation Assay for Number of Bursting Electrodes, Shafer Lab (AID 2284043; active means hit-call score of the fitted dose curve at least 0.9, where 1 is the maximum;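 on AC50: potency is for loss of bursting electrodes relative to DMSO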)
# Summary of the method: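 Counted: electrodes with burst rate ≥1 per 2 min in each well. Cells: primary rat cortex, 1.5 x 10^5/well, on 16-electrode MEA wells. Exposure: DIV 0–12, compound renewed DIV 5 and 9. Recording days 5, 7, 9, 12; AUC vs DMSO baseline.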
# [6] = CCTE_Shafer_MEA_dev_per_burst_interspike_interval: CCTE's Neural Network Formation Assay for Burst Interspike Interval, Shafer Lab (AID 2284044);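 further: mean spike spacing inside bursts as AUC over recordings on days 5 7 9 12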;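 on AC50: potency for a decrease of within-burst interspike interval below DMSO level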
# Summary of the method: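 Primary rat cortical neurons on 48-well MEA plates, exposed from day 0 through day 12, treatment renewed at DIV 5 and 9. Within-burst interspike interval recorded days 5, 7, 9, 12, well-averaged, summarised as AUC; negative fit versus DMSO.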
# [7] = CCTE_Shafer_MEA_dev_burst_duration_mean: CCTE's Neural Network Formation Assay for Mean Burst Duration, Shafer Lab (AID 2284045);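 on AC50: curve fitted for loss meaning shorter burst duration than DMSO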
# Summary of the method: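 Network-formation assay in primary rat cortical neurons; treatment spans twelve days of development. Mean burst duration per well is integrated by trapezoidal AUC and fitted in the loss-of-signal direction against DMSO baseline.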
# [8] = CCTE_Shafer_MEA_dev_interburst_interval_mean: CCTE's Neural Network Formation Assay for Mean Interburst Interval, Shafer Lab (AID 2284046);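 further: well-mean interburst interval of bursting electrodes as AUC over four recording days; curve fitted for decrease in interburst interval relative to DMSO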
# Summary of the method: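 Recordings on days 5, 7, 9 and 12 give well-mean interburst interval across actively bursting electrodes, summarized as area under the curve. Cultures: rat cortical neurons, continuous exposure from day 0, compound renewed at feeds; decrease analyzed versus DMSO.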
# [9] = CCTE_Shafer_MEA_dev_inter_network_spike_interval_mean: CCTE's Neural Network Formation Assay for Mean Inter-network Spike Interval, Shafer Lab (AID 2284047)
# Summary of the method: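 Primary rat cortical neurons on 16-electrode MEA wells, exposed from plating day 0 through DIV 12, compound renewed at DIV 5 and 9 media changes. Mean interval between network-spike peaks recorded DIV 5, 7, 9, 12; collapsed as trapezoidal AUC, fitted downward versus DMSO.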
# [10] = CCTE_Shafer_MEA_dev_network_spike_number: CCTE's Neural Network Formation Assay for Number of Network Spikes, Shafer Lab (AID 2284048);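 further: synchronized bursts across electrodes counted on days 5 7 9 12 and integrated as AUC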;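 on AC50: fit as a loss of signal meaning fewer network spikes than DMSO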
# Summary of the method: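 Extracellular recordings from 16-electrode wells track network formation in rat cortical cultures under continuous treatment from plating. The endpoint is network spike number, expressed as AUC across DIV 5–12 relative to DMSO vehicle.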
# [11] = CCTE_Shafer_MEA_dev_network_spike_peak: CCTE's Neural Network Formation Assay for Mean Number of Electrodes in Network Spike, Shafer Lab (AID 2284049);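 on AC50: fitted for loss of signal meaning fewer electrodes in network spikes than DMSO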
# Summary of the method: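 Continuous 12-day exposure of rat cortical cultures, starting at plating, on MEA plates. Endpoint: electrodes participating in network-spike peaks, AUC across DIV 5–12, DMSO as negative control.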
# [12] = CCTE_Shafer_MEA_dev_spike_duration_mean: CCTE's Neural Network Formation Assay for Mean Spike Duration, Shafer Lab (AID 2284051);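 further: mean network spike duration pooled as area under curve over DIV 5 to 12 recordings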;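 on AC50: potency for a decrease in mean network spike duration versus DMSO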
# Summary of the method: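 Primary rat cortical neurons on 16-electrode MEA wells (PEI-coated, laminin in plating drop), exposed from plating through DIV 12 with compound renewed at DIV 5 and 9. Mean network-spike duration recorded DIV 5, 7, 9, 12; trapezoidal AUC across days, DMSO baseline.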
# [13] = CCTE_Shafer_MEA_dev_network_spike_duration_std: CCTE's Neural Network Formation Assay for Standard Deviation of Network Spike Duration, Shafer Lab (AID 2284052);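 further: area under curve of spike duration SD across recording days 5 to 12; hits are decreases in network spike duration SD versus DMSO vehicle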
# Summary of the method: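 Primary rat cortical neurons on PEI-coated 16-electrode MEA wells, exposed from plating day 0 through day 12 with compound renewed at DIV 5 and 9. Network spike duration SD recorded on days 5, 7, 9, 12, collapsed as trapezoidal AUC; loss-of-signal fit versus DMSO.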
# [14] = CCTE_Shafer_MEA_dev_per_network_spike_spike_number_mean: CCTE's Neural Network Formation Assay for Mean Number of Spikes in a Network Spike, Shafer Lab (AID 2284053)
# Summary of the method: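 Primary rat cortical neurons on 48-well, 16-electrode MEA plates were exposed from plating to DIV 12, with dosing renewed on DIV 5 and 9. Spikes per network spike (0.05 s peak window) were recorded on DIV 5, 7, 9 and 12 and collapsed as trapezoidal AUC versus DMSO.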
# [15] = CCTE_Shafer_MEA_dev_per_network_spike_spike_percent: CCTE's Neural Network Formation Assay for Percent of Spikes in a Network Spike, Shafer Lab (AID 2284054)
# Summary of the method: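 Developing networks of rat cortical neurons are dosed at day 0 and recorded extracellularly four times up to day 12. The endpoint is the area under the curve of percent spikes in network spikes, fitted in the negative direction relative to DMSO.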
# [16] = CCTE_Shafer_MEA_dev_LDH: CCTE's Lactate Dehydrogenase Assay for Cytotoxicity in the Neural Network Formation Assay, Shafer Lab (AID 2284068; active means hit-call score of the fitted dose curve at least 0.9, where 1 is the maximum;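 further: exposure for twelve days from plating with re-dosing on DIV 5 and 9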)
# Summary of the method: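 Primary rat cortical neurons were plated on PEI/laminin MEA plates and exposed from day 0 for twelve days, with compound renewed at DIV 5 and 9. Cytotoxicity was determined by spectrophotometric LDH assay relative to DMSO.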
# [17] = CCTE_Shafer_MEA_dev_AB: CCTE's Alamar Blue Assay for Cytotoxicity in the Neural Network Formation Assay, Shafer Lab (AID 2284083; active means hit-call score of the fitted dose curve at least 0.9, where 1 is the maximum;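 further: twelve days of exposure from plating with re-dosing on DIV 5 and 9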)
# Summary of the method: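 Primary rat cortical neurons on PEI-coated 48-well MEA plates, 1.5 x 10^5 cells/well in laminin drop; compound exposure from day 0 of plating for twelve days, renewed at medium changes on DIV 5 and 9. Viability read as resazurin reduction by fluorescence, relative to DMSO.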
# [18] = CCTE_Shafer_MEA_dev_mutual_information_norm: CCTE's Neural Network Formation Assay for Mutual Information Normalization, Shafer Lab (AID 2284091);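 on AC50: mutual information between electrodes summarised as area under curve across four recording days; potency is for a decrease in mutual information relative to DMSO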
# Summary of the method: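 Exposure of primary rat cortical neurons began at plating and ran to DIV 12, with full media and treatment renewal after DIV 5 and 9 recordings. Mutual information AUC (DIV 5–12) was analysed for loss versus DMSO.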
smiles,measurement,setting,value
CO[Si](OC)(OC)c1ccccc1,outcome,[1],inactive
same,outcome,[2],inactive
Oc1ccc(Cl)cc1Cc1cc(Cl)ccc1O,AC50,[3],88.4 µM (active)
same,AC50,[4],57.3 µM (active)
O=C(c1ccc(O)cc1)c1ccc(O)cc1O,outcome,[1],inactive
same,outcome,[2],inactive
CN(C)c1ccc(C(=N)c2ccc(N(C)C)cc2)cc1,AC50,[5],2.27 µM (active)
same,AC50,[6],3.43 µM (active)
same,AC50,[7],4.06 µM (active)
same,AC50,[8],2.95 µM (active)
same,outcome,[9],inactive
same,AC50,[10],1.35 µM (active)
same,AC50,[11],2.88 µM (active)
same,AC50,[12],2.42 µM (active)
same,AC50,[13],1.73 µM (active)
same,AC50,[14],2.39 µM (active)
same,AC50,[15],1.63 µM (active)
same,AC50,[16],3.2 µM (active)
same,AC50,[17],4.33 µM (active)
same,AC50,[18],0.975 µM (active)
CC/C=C\C/C=C\C/C=C\CCCCCCCC(=O)O,AC50,[3],21.2 µM (active)
same,AC50,[4],13.1 µM (active)
N[C@H]1C(O)O[C@H](CO)[C@H](O)[C@@H]1O (stereo partly drawn),AC50,[5],24.8 µM (active)
same,AC50,[6],2.98 µM (active)
same,outcome,[7],inactive
same,outcome,[8],inactive
same,outcome,[9],inactive
same,outcome,[10],inactive
same,AC50,[11],25.4 µM (active)
same,AC50,[12],25.3 µM (active)
same,outcome,[13],inactive
same,AC50,[14],25.6 µM (active)
same,AC50,[15],27.4 µM (active)
same,AC50,[16],15 µM (active)
same,AC50,[17],2.98 µM (active)
same,outcome,[18],inactive
CC=CC(F)(F)C(F)(F)C(F)(F)F,outcome,[5],inactive
same,outcome,[6],inactive
same,outcome,[7],inactive
same,outcome,[8],inactive
same,outcome,[9],inactive
same,outcome,[10],inactive
same,outcome,[11],inactive
same,outcome,[12],inactive
same,outcome,[13],inactive
same,outcome,[14],inactive
same,AC50,[15],3.82 µM (active)
same,outcome,[18],inactive
CCCCC/C=C\C/C=C\CCCCCCCC(=O)OC,AC50,[3],46 µM (active)
same,AC50,[4],16.8 µM (active)
CCCCCCCC/C=C\CCCCCCCC(=O)OCCO,AC50,[3],19.5 µM (active)
same,AC50,[4],14 µM (active)
O=S(=O)(O)c1ccccc1C=Cc1ccc(-c2ccc(C=Cc3ccccc3S(=O)(=O)O)cc2)cc1,outcome,[3],inactive
same,AC50,[4],100 µM (active)
FC(F)=C(F)OC(F)(F)C(F)(F)C(F)(F)F,outcome,[6],inactive
same,outcome,[7],inactive
same,outcome,[8],inactive
same,outcome,[9],inactive
same,outcome,[10],inactive
same,outcome,[11],inactive
same,outcome,[12],inactive
same,outcome,[13],inactive
same,outcome,[14],inactive
same,outcome,[15],inactive
same,outcome,[18],inactive
CCOC(F)(F)C(F)(F)C(F)(F)C(F)(F)F,outcome,[5],inactive
same,outcome,[6],inactive
same,outcome,[7],inactive
same,outcome,[8],inactive
same,outcome,[9],inactive
same,outcome,[10],inactive
same,outcome,[11],inactive
same,outcome,[12],inactive
same,outcome,[13],inactive
same,outcome,[14],inactive
same,outcome,[15],inactive
same,outcome,[17],inactive
same,outcome,[18],inactive
Nc1ccc(N)c(Cl)c1,outcome,[1],inactive
same,outcome,[2],inactive
CCCCC(CC)COC(=O)c1ccccc1O (stereo not drawn),outcome,[2],inactive
CCCCCCCC/C=C\CCCCCCCC(=O)O,AC50,[3],79.4 µM (active)
same,AC50,[4],29.8 µM (active)

# From PubChem BioAssay (EPA / NIEHS)
